PubChem BioAssay (NCATS)
Several values for one entry are separate records, joined by “and”; a condition that tells them apart may be missing. Equal entries are not always repeated. Inconclusive results are not listed. A structure can be active in one record and inactive in another. Activity calls are given as the source filed them. Unless noted, the call rests on the fitted dose curve; in most records, active means well fitted curve in the direction sought with a large enough effect; inconclusive means small, poorly fitted or top-dose-only effect, or another doubt; inactive means no such curve, though single readings can be large; an effect the other way counts as inactive or inconclusive.

What was measured:
[1] = biological target: Mitogen-activated protein kinase 10 (Mus musculus) (UniProt Q61831); test: JNK3 AlphaScreen Assay (AID 530; active means well fitted curve in either direction with a large enough effect, not every such curve was filed as active;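 further: kinase came from lysate of stimulated human HepG2 cells; signal reports phosphorylation of biotinylated GST-cJun 1-79 at Ser73 with 10 µM ATP; on the % scale 0 is the no-effect control and ±100 the full control effect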)
In short: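 Activity was read by AlphaScreen after JNK3-containing HepG2 lysate (cytokine pre-activated) phosphorylated biotinylated GST-cJun with 10 uM ATP at room temperature. Phospho-Ser73 cJun antibody with Protein-A acceptor beads provided detection.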

[2] = Cell Viability - N2a (AID 540); settings: N2a mouse neuroblastoma cell viability; activity change, negative = cytotoxicity: at 92.2 µM (top of the series); further: nearly all actives have a fitted effect of over 45% in size; further: potency means the concentration at half of the fitted maximal effect;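 on activity change, negative = cytotoxicity: plate controls were DMSO alone for no effect and tamoxifen control for full effect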
In short: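 CellTiter-Glo ATP luminescence, read 20 min after reagent at room temperature, reported viability following 40 h compound treatment at 37 °C. N2a mouse neuroblastoma cells seeded 1500/well; Hill equation gave AC50.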

[3] = Cell Viability - H-4-II-E (AID 543);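 further: cells exposed to compound for 40 hours; nearly all actives have a fitted effect of over 35% in size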; further: potency means the concentration at half of the fitted maximal effect
In short: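 CellTiter-Glo luminescence (intracellular ATP) measured after 40 h compound exposure at 37 °C in H-4-II-E rat hepatoma cells seeded at 1500/well. Values are AC50s fitted with the standard Hill equation.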

[4] = Cell Viability - SH-SY5Y (AID 544); settings: SH-SY5Y neuroblastoma cell viability; viability change, negative = cytotoxic: at 92.2 µM (top of the series);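 further: cells exposed to compound for 40 hours; nearly all actives have a fitted effect of over 55% in size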; further: potency means the concentration at half of the fitted maximal effect;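 on viability change, negative = cytotoxic: 0% = DMSO alone and -100% = 100 µM tamoxifen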
In short: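 Cytotoxicity measured via ATP-dependent luciferase luminescence (CellTiter-Glo) following 40 h, 37 °C exposure of 1500 SH-SY5Y cells per well. Concentration-response data were fitted with the standard Hill equation to give AC50.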

[5] = Cell Viability - LYMP2-004 (AID 966); further: nearly all actives have a fitted effect of over 65% in size; further: potency means the concentration at half of the fitted maximal effect;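 on activity change, negative = cytotoxicity: plate controls were DMSO only for no effect and tetraoctylammonium bromide control for full effect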
In short: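 AC50 values come from Hill modelling of concentration-dependent loss of intracellular ATP, measured by CellTiter-Glo luminescence. Human LYMP2-004 lymphoblastoid cells (2500/well) were exposed to compound for 24 h at 37 C.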

[6] = Cell Viability - LYMP2-011 (AID 969); further: nearly all actives have a fitted effect of over 60% in size; further: potency means the concentration at half of the fitted maximal effect;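 on viability change, negative = cytotoxic: 0% = DMSO only and full inhibition = 92 µM tetraoctylammonium bromide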
In short: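 Cytotoxicity qHTS with ATP content as read-out: lymphoblastoid cells (2500/well) exposed to compound for 24 h at 37 C, then luciferase luminescence measured. Concentration-response data fitted with the standard Hill equation to give AC50.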

[7] = Cell Viability - LYMP2-007 (AID 979);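 further: cells exposed to compound for 24 h before reading; nearly all actives have a fitted effect of over 60% in size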; further: potency means the concentration at half of the fitted maximal effect;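 on activity change, negative = cytotoxicity: 0% = DMSO only and the negative end = 92 µM tetraoctylammonium bromide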
In short: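 AC50 values come from Hill-equation fits of luminescent intracellular ATP (CellTiter-Glo, 30 min, room temperature) following 24 h compound exposure at 37 C. Cells: LYMP2-007 lymphoblastoid line, 2500 per well, in complete culture medium.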

[8] = qHTS assay for small molecule antagonists of peroxisome proliferator-activated receptor delta signaling (AID 588535); settings: HEK293T PPARd-UAS-bla, beta-lactamase FRET ratio, 18 h; 460 nm channel;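 further: cells co-treated with a PPAR-delta agonist as stimulator during compound exposure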
In short: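 Fluorescence from CCF4-loaded GeneBLAzer PPAR-delta-UAS-bla HEK293T cells (2 hrs RT loading) quantified reporter inhibition after an 18 hr, 37 C compound exposure across a titration.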

[9] = biological target: Peroxisome proliferator-activated receptor gamma (Homo sapiens) (UniProt P37231); test: qHTS assay for small molecule antagonists of peroxisome proliferator-activated receptor gamma signaling (AID 588537; active means well fitted inhibition curve with a large enough effect in the signal ratio, with a control signal flat, not every such curve was filed as active; the % refers to the signal ratio;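 further: reporter cells co-stimulated with 50 nM rosiglitazone agonist during compound treatment; % of control where 0% means no effect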)
Chain of Peroxisome proliferator-activated receptor gamma (Homo sapiens) (P37231 whole entry, looked up): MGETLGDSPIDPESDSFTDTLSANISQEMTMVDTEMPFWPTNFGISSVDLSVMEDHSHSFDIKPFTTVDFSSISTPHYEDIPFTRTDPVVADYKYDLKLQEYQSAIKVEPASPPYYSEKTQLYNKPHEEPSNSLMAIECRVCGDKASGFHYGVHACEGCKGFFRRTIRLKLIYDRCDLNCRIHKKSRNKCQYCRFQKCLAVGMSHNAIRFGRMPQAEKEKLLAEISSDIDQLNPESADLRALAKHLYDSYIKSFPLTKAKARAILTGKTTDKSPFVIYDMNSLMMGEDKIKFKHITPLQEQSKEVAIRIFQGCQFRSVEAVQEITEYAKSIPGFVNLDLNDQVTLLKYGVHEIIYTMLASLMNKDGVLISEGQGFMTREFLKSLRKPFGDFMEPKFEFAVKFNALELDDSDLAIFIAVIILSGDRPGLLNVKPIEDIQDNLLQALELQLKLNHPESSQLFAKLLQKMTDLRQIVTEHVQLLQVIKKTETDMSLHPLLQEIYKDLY
In short: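 Fluorescence at 460 and 530 nm (405 nm excitation) reported beta-lactamase cleavage of CCF4 after 2 h room-temperature loading. HEK293 reporter cells in 1% charcoal/dextran-treated FBS had received compound and rosiglitazone for 16 h.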

[10] = biological target: Tumor necrosis factor (Homo sapiens) (UniProt P01375); test: qHTS assay to identify small molecules that stimulate Tumor Necrosis Factor-alpha (TNF-alpha) secretion (AID 651757; active means well fitted curve in the direction sought with a large enough effect in the signal ratio; the % refers to the signal ratio; further: 0% is about no effect)
Chain of Tumor necrosis factor (Homo sapiens) (P01375 whole entry, looked up): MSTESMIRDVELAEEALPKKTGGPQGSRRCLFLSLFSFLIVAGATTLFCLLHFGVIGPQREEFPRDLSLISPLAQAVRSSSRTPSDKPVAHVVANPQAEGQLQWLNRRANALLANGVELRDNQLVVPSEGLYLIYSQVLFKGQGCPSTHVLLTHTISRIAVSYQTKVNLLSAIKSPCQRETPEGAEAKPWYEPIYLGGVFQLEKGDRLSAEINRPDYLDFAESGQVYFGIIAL
In short: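 Secreted TNF-alpha quantified by TR-FRET sandwich of two labeled anti-TNF-alpha antibodies, incubated 3 hr at room temperature. Preceded by 17 hr, 37 C compound treatment of THP-1 cells at 3000 cells/well.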

[11] = qHTS assay for small molecule agonists of the antioxidant response element (ARE) signaling pathway measured by Nrf2-dependant transcriptional activity (AID 720636; active means well fitted curve in the direction sought with a large enough effect in the repeat runs; an effect the other way counts as inactive or inconclusive; further: % of control where 0% means no effect)
In short: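 Nrf2-dependent transcription read as ONE-Glo luciferase signal from ARE-luc HepG2 reporter cells after 16 hr compound treatment at 37 C, 5% CO2, in assay medium with 1% dialyzed FBS.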

[12] = Cell Viability - LYMP2-008 (AID 980); further: nearly all actives have a fitted effect of over 60% in size; further: potency means the concentration at half of the fitted maximal effect; on activity change, negative = cytotoxicity: on the % scale 0 is the no-effect control and ±100 the full control effect
In short: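 Cytotoxicity determined from ATP-dependent luciferase luminescence (CellTiter-Glo) following 24 h compound exposure of human lymphoblastoid LYMP2-008 cells at 37 C. Concentration-response data fitted to the Hill equation to give AC50.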

[13] = biological target: Bile acid receptor (Homo sapiens) (UniProt Q96RI1); test: qHTS assay for small molecule antagonists of farnesoid X receptor signaling (AID 588526; calls by dose curve; further: potency means the concentration at half of the fitted maximal effect)
Chain of Bile acid receptor (Homo sapiens) (Q96RI1 whole entry, looked up): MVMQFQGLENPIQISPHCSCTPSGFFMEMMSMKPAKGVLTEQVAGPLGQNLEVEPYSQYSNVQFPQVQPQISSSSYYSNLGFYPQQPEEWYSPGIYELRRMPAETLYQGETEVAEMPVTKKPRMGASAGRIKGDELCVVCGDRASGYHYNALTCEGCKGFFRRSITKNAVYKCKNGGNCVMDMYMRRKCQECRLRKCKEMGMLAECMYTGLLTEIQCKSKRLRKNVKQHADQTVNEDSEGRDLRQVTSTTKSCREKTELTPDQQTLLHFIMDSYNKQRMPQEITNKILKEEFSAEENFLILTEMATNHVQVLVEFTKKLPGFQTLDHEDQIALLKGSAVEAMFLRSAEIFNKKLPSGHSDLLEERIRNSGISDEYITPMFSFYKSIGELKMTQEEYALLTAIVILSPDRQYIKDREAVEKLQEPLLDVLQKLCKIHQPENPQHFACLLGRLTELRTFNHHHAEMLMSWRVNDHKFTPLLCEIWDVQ
In short: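 Antagonist mode: titrated compounds tested against chenodeoxycholic acid stimulation (normalized to 50 uM CDCA and DMSO) in GeneBLAzer HEK293T cells for 16 h. Beta-lactamase read by CCF4 fluorescence; IC50 from Hill fits.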

[14] = biological target: Retinoic acid receptor RXR-alpha (Homo sapiens) (UniProt P19793); test: qHTS assay for small molecule agonists of retinoid X receptor alpha signaling (AID 588544; calls by dose curve;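 further: 0% = DMSO basal wells and 100% = reference agonist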)
Chain of Retinoic acid receptor RXR-alpha (Homo sapiens) (P19793 whole entry, looked up): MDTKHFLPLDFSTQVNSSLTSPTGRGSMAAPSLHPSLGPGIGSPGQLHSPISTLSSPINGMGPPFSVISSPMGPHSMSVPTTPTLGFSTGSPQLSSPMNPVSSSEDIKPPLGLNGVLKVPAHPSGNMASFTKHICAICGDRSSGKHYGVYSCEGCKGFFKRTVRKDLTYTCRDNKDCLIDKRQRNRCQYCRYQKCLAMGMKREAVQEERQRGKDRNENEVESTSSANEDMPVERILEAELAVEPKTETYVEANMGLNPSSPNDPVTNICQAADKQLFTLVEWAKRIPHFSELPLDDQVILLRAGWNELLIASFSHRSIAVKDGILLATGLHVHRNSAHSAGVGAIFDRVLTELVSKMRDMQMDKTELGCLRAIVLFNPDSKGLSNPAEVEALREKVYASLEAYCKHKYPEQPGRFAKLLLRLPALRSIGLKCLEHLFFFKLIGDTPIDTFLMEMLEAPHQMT

[15] = qHTS assay for small molecule activators of the p53 signaling pathway (AID 651743; active means well fitted activation curve with a large enough effect in the signal ratio, not every such curve was filed as active; the % refers to the signal ratio; further: potency means the concentration at half of the fitted maximal effect; on activation: % of control where 0% means no effect); settings: HCT-116 p53RE-bla, beta-lactamase FRET ratio, 16 h; activation: stronger effect = higher value
In short: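 Following 16 hours of compound exposure at 37 C, HCT-116 cells bearing the p53RE-bla reporter were loaded with LiveBLAzer B/G FRET substrate for 2 hours at room temperature and fluorescence intensity was recorded.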

[16] = Cell Viability - LYMP2-001 (AID 921); further: nearly all actives have a fitted effect of over 70% in size; further: potency means the concentration at half of the fitted maximal effect
In short: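 qHTS, 1536-well; lymphoblastoid cells, 24 hr compound, 37 C; ATP by CellTiter-Glo, 30 min RT; luminescence; Hill-fit AC50.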

[17] = biological target: Vitamin D3 receptor (Homo sapiens) (UniProt P11473); test: qHTS assay for small molecule agonists of vitamin D receptor signaling (AID 588543; calls by dose curve;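 further: 0% = DMSO basal and 100% = reference agonist control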)
Chain of Vitamin D3 receptor (Homo sapiens) (P11473 whole entry, looked up): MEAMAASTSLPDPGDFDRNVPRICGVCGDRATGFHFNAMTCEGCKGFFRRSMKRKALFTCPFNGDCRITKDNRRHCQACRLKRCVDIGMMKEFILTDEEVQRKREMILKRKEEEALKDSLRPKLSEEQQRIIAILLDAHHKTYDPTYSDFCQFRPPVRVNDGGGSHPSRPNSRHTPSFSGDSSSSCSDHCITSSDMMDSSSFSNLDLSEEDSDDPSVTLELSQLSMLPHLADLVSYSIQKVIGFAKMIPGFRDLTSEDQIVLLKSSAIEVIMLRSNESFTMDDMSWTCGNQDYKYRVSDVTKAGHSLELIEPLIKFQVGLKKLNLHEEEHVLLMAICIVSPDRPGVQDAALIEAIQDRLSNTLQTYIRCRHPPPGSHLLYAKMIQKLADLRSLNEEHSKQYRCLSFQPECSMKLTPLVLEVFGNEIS
In short: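 qHTS in agonist mode: compound titrations stimulate a VDR-driven β-lactamase reporter in HEK293T cells over 16 h at 37 °C. Response normalized to 50 nM 1α,25-dihydroxyvitamin D3 = 100%, DMSO = 0%; Hill fitting gives EC50 and maximal response.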

[18] = qHTS assay to identify small molecules that stimulate interleukin-8 (IL-8) secretion (AID 651758; active means well fitted activation curve with a large enough effect in the signal ratio; the % refers to the signal ratio; further: potency means the concentration at half of the fitted maximal effect; on activation: 0% is about no effect)
In short: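 Compounds are added to THP-1 cells (2000 per well) and left 16 hrs at 37 C. A labeled anti-IL-8 antibody pair is then added, and IL-8 secretion is measured by time-resolved FRET after 1-3 hrs at room temperature.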

[19] = biological target: Peroxisome proliferator-activated receptor gamma (Homo sapiens) (UniProt P37231); test: qHTS assay for small molecule agonists of peroxisome proliferator-activated receptor gamma signaling (AID 588536; active means well fitted curve in the direction sought with a large enough effect in the signal ratio, with a control signal flat, not every such curve was filed as active; the % refers to the signal ratio;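 further: 0% = DMSO basal wells and 100% = rosiglitazone at 2 µM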)
In short: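 Cells were plated and held 6–6.5 h at 37 C, then compounds were added as a titration series. After a further 16 h, CCF4 dye was loaded for 2 h at room temperature and emission at 460/530 nm recorded.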

[20] = Cell Viability - Jurkat (AID 426;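 active means dose-dependent loss of cell ATP signal giving a full or clear fitted curve, ranked by lower potency value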;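 further: potency means the concentration at half of the fitted maximal effect; cells exposed to compound for 40 hours at 37 °C before ATP read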); settings: qHTS
In short: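 Cytotoxicity taken as drop in cellular ATP (CellTiter-Glo luminescence, 20 min room temperature) after 40 hr, 37C treatment of 5000 Jurkat Clone E6-1 cells per well; concentration-response fitted with Hill equation for AC50.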

CCCC(=O)OC(=O)CCC
inactive: Potency [1] | activity change, negative = cytotoxicity [2] -12.9% | Potency [3] | Potency [4] | Potency [5] | Potency [6] | Potency [7] | Potency [9] | Potency [10] | Potency [11]
16.1% and 21.1%: max response [8]

C[Si](C)(C)Cl
inactive: Potency [3] | Potency [6] | Potency [12] | Potency [13] | Potency [14] | activation [15] -2.87% | Potency [10]

CC(/C=C/C=C(C)/C=C/C(=O)O)=C\C=C\C=C(C)\C=C\C=C(C)\C=C\C(=O)O
inactive: Potency [1] | activity change, negative = cytotoxicity [2] -5.79% | Potency [3] | Potency [16] | Potency [13] | Potency [17] | Potency [14]

NC(=O)Nc1nc2ccccc2[nH]1
inactive: Potency [1] | activity change, negative = cytotoxicity [2] -4.08% | Potency [4] | Potency [7] | Potency [12] | Potency [13] | Potency [17] | activation [15] -0.426%
-10.2%: max response [8]

Nc1cnn([C@@H]2O[C@H](CO)[C@@H](O)[C@H]2O)c(=O)n1
inactive: Potency [1] | activity change, negative = cytotoxicity [2] 8.82% | Potency [3] | Potency [4] | Potency [16] | Potency [5] | Potency [6] | Potency [12] | Potency [14] | Potency [11]
active: Potency [13] 25.1 µM | Potency [18] 75 µM

Nc1cc([N+](=O)[O-])ccc1O
32.9% and 36.8%: max response [8]
inactive: Potency [1] | Potency [3] | Potency [5] | Potency [7] | Potency [12] | outcome [19] | Potency [9] | activation [15] -1.58% and -3.77%

CC(=O)CC(=O)Nc1ccccc1
inactive: Potency [1] | Potency [16] | Potency [6] | Potency [13] | outcome [19] | Potency [9] | Potency [10] | Potency [18] | Potency [11]
18.5%: max response [8]

O=[N+]([O-])c1ccccc1Nc1ccccc1
inactive: Potency [4] | Potency [5] | Potency [7] | Potency [12] | outcome [19] | Potency [17]

Clc1nc2ccccc2nc1Cl
inactive: Potency [1] | Potency [5] | Potency [6] | Potency [17]

C=CC(=O)CC
inactive: Potency [1] | activity change, negative = cytotoxicity [2] 4.36% | Potency [3] | Potency [5] | Potency [7] | Potency [12] | Potency [13] | Potency [17]

Cc1c(N)cccc1Cl
inactive: Potency [3] | Potency [16] | Potency [5] | Potency [6] | Potency [7] | Potency [12] | Potency [13] | Potency [17] | Potency [14] | activation [15] -0.236% | Potency [10] | Potency [18] | Potency [11]
-10%: max response [8]

c1ccc(COCc2ccccc2)cc1
inactive: activity change, negative = cytotoxicity [2] -4.56% | Potency [4] | Potency [16] | Potency [5] | Potency [6] | Potency [7] | Potency [12] | Potency [13] | Potency [9] | Potency [17] | Potency [14] | activation [15] -1.51% | Potency [18]

Nc1ccc(-c2ccc(N)c(O)c2)cc1O
inactive: Potency [1] | Potency [12] | activation [15] 2.61%

C=CC(=O)OCCCCCCOC(=O)C=C
active: Potency [20] 21.1 µM | activity change, negative = cytotoxicity [2] -110% | Potency [16] 31.6 µM | Potency [5] 39.8 µM | Potency [6] 39.8 µM | Potency [7] 39.8 µM | Potency [15] 70.8 µM
inactive: Potency [1] | Potency [13] | outcome [19] | Potency [9] | Potency [14] | activation [15] -3.66%
35%: max response [8]

O=Nc1ccc(Nc2ccccc2)cc1
active: Potency [20] 3.86 µM | activity change, negative = cytotoxicity [2] -115% | Potency [3] 31.6 µM | Potency [4] 2.51 µM
inactive: Potency [1]

Cc1c(C(=O)O)c(O)cc2c1C(=O)c1c(O)c([C@H]3O[C@H](CO)[C@@H](O)[C@H](O)[C@H]3O)c(O)c(O)c1C2=O
28.9%: max response [8]
inactive: Potency [13] | outcome [19] | Potency [17] | Potency [14] | Potency [11]

Oc1cc2c(cc1O)[C@H]1c3ccc(O)c(O)c3OC[C@@]1(O)C2
active: Potency [7] 39.8 µM

C/C=C/C=C/C=O
inactive: Potency [1] | Potency [9] | Potency [14] | Potency [11]
active: Potency [4] 31.6 µM | Potency [16] 39.8 µM | Potency [5] 31.6 µM | Potency [12] 39.8 µM
13.6%: max response [8]

O=C(OCC1CO1)C1CCCCC1C(=O)OCC1CO1 (stereo not drawn)
active: Potency [4] 25.1 µM | Potency [7] 50.1 µM | Potency [18] 66.8 µM
inactive: Potency [1] | Potency [10]

Cc1cc(=O)oc2cc(O)cc(O)c12
inactive: Potency [16] | Potency [5] | Potency [13] | outcome [19] | activation [15] 10.2%

C/C=C1/C(=O)C[C@H]2[C@@H]3CCC4=CC(=O)CC[C@]4(C)[C@H]3CC[C@]12C
active: Potency [16] 50.1 µM | Potency [6] 50.1 µM | Potency [12] 50.1 µM
inactive: Potency [1] | Potency [5]

O=[N+]([O-])c1cc(N(CCO)CCO)ccc1NCCO
inactive: Potency [7] | Potency [11]
25% and 8.06%: max response [8]

CCCCCCCC/C=C\CCCCCCCC(=O)N(CCO)CCO
92.2%: max response [8]
inactive: Potency [1] | Potency [16] | Potency [5] | Potency [6] | Potency [13] | Potency [14] | activation [15] -2.93%

Oc1cc(Cl)cc(Cl)c1Cl
inactive: Potency [1] | Potency [3] | Potency [5] | Potency [6] | Potency [12] | Potency [17]

O=C(OCc1ccccc1)c1ccccc1O
2.34% and -10.8%: max response [8]
inactive: Potency [3] | Potency [4] | Potency [6] | Potency [7] | Potency [10] | Potency [18] | Potency [11]

CC(C)(C)C(=O)C1C(=O)c2ccccc2C1=O
inactive: Potency [16] | Potency [5] | Potency [7] | Potency [17] | activation [15] 12% | Potency [18] | Potency [11]

O=C1c2ccccc2C(=O)C1(O)O
inactive: Potency [1] | Potency [12] | Potency [17] | Potency [14] | Potency [10]
active: activity change, negative = cytotoxicity [2] -94.6%

O=C(Cl)c1ccc([N+](=O)[O-])cc1
8.99%: max response [8]
inactive: Potency [1] | Potency [16] | Potency [5] | Potency [6] | Potency [7] | Potency [12] | Potency [14] | Potency [10] | Potency [18] | Potency [11]

CC1=C(/C=C/C(C)=C/C=C/C(C)=C/C=O)C(C)(C)CCC1
inactive: Potency [1]
active: Potency [2] 31.6 µM | Potency [3] 25.1 µM | Potency [16] 39.8 µM | Potency [6] 63.1 µM | Potency [7] 39.8 µM | Potency [18] 0.422 µM

CC/C=C/C/C=C/C/C=C/CCCCCCCC(=O)OCC
inactive: Potency [3] | Potency [10]
active: Potency [5] 31.6 µM | Potency [7] 31.6 µM
